The values that follow come from PubChem BioAssay (NCI).

About 83,000 compounds went through this panel and 20% of them were active in at least one assay; those are over-represented in the sample as a whole.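 For each line, cells grew in 96-well plates with the test compound present at a single concentration for 48 hours.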 Values without a mark were called inactive. Activity calls are given as the source filed them. How the source made its calls: active means growth percent below 10; inactive means the rest.

Common to all, as to test: NCI-60 one-dose screen, 48 h (100 = growth as untreated, 0 = no growth, -100 = all killed)
One experiment concerns NCI-H23 lung. The following applies: 10 µM unless noted.
The next experiment deals with NCI-H226 lung. The following applies: 10 µM unless noted.
The next experiment deals with NCI-H322M lung. The following applies: 10 µM unless noted.
For a further experiment, the system named is HOP-62 NSCLC. The following applies: 10 µM unless noted.
The next experiment has as its system NCI-H460 lung. As to conditions: 10 µM unless noted.
The test system of the next experiment is HOP-92 NSCLC. As to conditions: 10 µM unless noted.
Another experiment has as its system NCI-H522 lung. As to conditions: 10 µM unless noted.
A further experiment concerns A549/ATCC NSCLC. As to conditions: 10 µM unless noted.
For a further experiment, the system named is 786-0 renal. As to conditions: 10 µM unless noted.
The test system of a further experiment is DU-145 prostate. The following applies: 10 µM unless noted.
The next experiment concerns K-562 leukemia. As to conditions: 10 µM unless noted.
The subject of another experiment is MALME-3M melanoma. The following applies: 10 µM unless noted.
The next experiment has as its system MDA-MB-231 breast. The following applies: 10 µM unless noted.
A further experiment deals with RXF 393 renal. As to conditions: 10 µM unless noted.
The test system of another experiment is SF-268 CNS. The following applies: 10 µM unless noted.
The test system of the next experiment is SF-295 CNS. As to conditions: 10 µM unless noted.
In another experiment the test system is SF-539 CNS. As to conditions: 10 µM unless noted.
The subject of a further experiment is UACC-257 melanoma. As to conditions: 10 µM.
A further experiment deals with M14 melanoma. The following applies: 10 µM unless noted.

`O=c1oc2ccc(-c3ccc(F)cc3F)cc2c(=O)n1-c1cccc(C(F)(F)F)c1`: the growth in the experiment with NCI-H23 lung is 0.0881% (active); with NCI-H226 lung, 13.4%; in the experiment on NCI-H322M lung, 3.52% (active); with HOP-62 NSCLC it was 15%; with NCI-H460 lung, 4.79% (active); in the experiment with HOP-92 NSCLC it was -25.6% (active). Further, the growth is 0.254% (active) in the experiment with NCI-H522 lung; 9.67% (active) in the experiment with A549/ATCC NSCLC; 14.7% in the experiment on 786-0 renal; 15.6% in the experiment with DU-145 prostate; 12.9% with K-562 leukemia; -14.7% (active) in the experiment with MALME-3M melanoma. Besides, the growth in the experiment on MDA-MB-231 breast is -4.78% (active); with RXF 393 renal, -24.7% (active); with SF-268 CNS, 16.1%; in the experiment with SF-295 CNS, -17.3% (active); in the experiment with SF-539 CNS, 11.6%; in the experiment with UACC-257 melanoma, -9.2% (active).
With `CC1(C)CC[C@]2(C(=O)O)CC[C@]3(C)C(=CCC4[C@@]5(C)C[C@@H](O)[C@@H]6OC(c7cccc([N+](=O)[O-])c7)OC[C@@]6(C)C5CC[C@]43C)C2C1` (stereo not given in full), the growth was 73.6% in the experiment on NCI-H23 lung; 77.2% with NCI-H226 lung; 41.7% in the experiment with NCI-H322M lung; 65.2% in the experiment on HOP-62 NSCLC; 65.4% in the experiment on NCI-H460 lung; 69.1% with HOP-92 NSCLC. For the same molecule, the growth is 71.8% with NCI-H522 lung; 37.1% with A549/ATCC NSCLC; 90.9% in the experiment on 786-0 renal; 60.1% in the experiment with DU-145 prostate; 44.9% in the experiment on K-562 leukemia; 86.7% in the experiment with MALME-3M melanoma. The growth was 82% with MDA-MB-231 breast; 85.3% in the experiment with RXF 393 renal; 74.6% in the experiment with SF-268 CNS; 36.8% in the experiment with SF-295 CNS; 83.7% in the experiment on SF-539 CNS; 103% with UACC-257 melanoma. Further, the growth with M14 melanoma was 72.8%.
Turning to `Cc1ccc(-c2nnc3sc(C4=Cc5ccccc5OC=C4)nn23)cc1`, the growth in the experiment with NCI-H23 lung was 96.4%; with NCI-H226 lung it was 96.4%; in the experiment on NCI-H322M lung it was 100%; in the experiment with HOP-62 NSCLC, 121%; with NCI-H460 lung, 101%; in the experiment on HOP-92 NSCLC it was -34.7% (active). The growth with NCI-H522 lung is 91%; in the experiment on A549/ATCC NSCLC, 92.3%; in the experiment on 786-0 renal it was 95%; in the experiment on DU-145 prostate it was 114%; in the experiment with K-562 leukemia, 104%; in the experiment with MALME-3M melanoma it was 97.6%. For the same molecule, the growth in the experiment with MDA-MB-231 breast is 94.1%; in the experiment on SF-268 CNS, 105%; in the experiment with SF-295 CNS, 98.9%; in the experiment on SF-539 CNS, 95.3%; with UACC-257 melanoma, 88.4%; with M14 melanoma, 99.8%.
Regarding `C#CCOc1ccc(/C=N/Nc2nc(-c3cc4cc(Br)cc(Br)c4oc3=O)cs2)cc1`, the growth with NCI-H23 lung is 94.6%; in the experiment with NCI-H226 lung, 93.8%; in the experiment on NCI-H322M lung it was 103%; with HOP-62 NSCLC, 105%; in the experiment on NCI-H460 lung, 101%; with HOP-92 NSCLC, 89.3%. For the same molecule, the growth with NCI-H522 lung is 95%; with A549/ATCC NSCLC it was 97%; in the experiment on 786-0 renal, 99.7%; in the experiment with DU-145 prostate, 96.1%; in the experiment with K-562 leukemia it was 90.7%; in the experiment on MALME-3M melanoma it was 109%. Also, the growth in the experiment with MDA-MB-231 breast was 96%; in the experiment with RXF 393 renal, 114%; in the experiment on SF-268 CNS, 84.8%; with SF-295 CNS, 91.4%; with SF-539 CNS it was 84.4%; in the experiment with UACC-257 melanoma, 106%. In addition, the growth in the experiment on M14 melanoma is 98.2%.
For the molecule `O=S(=O)(Nc1ccc(I)c(Cl)c1)c1ccc(-c2cnc(C3CC3)o2)cc1`, the growth is 33.8% in the experiment with NCI-H23 lung; 41.9% in the experiment with NCI-H226 lung; 46% in the experiment on NCI-H322M lung; 29% with HOP-62 NSCLC; 12.6% in the experiment on NCI-H460 lung; 49% in the experiment on HOP-92 NSCLC. For the same molecule, the growth was 24.7% in the experiment with NCI-H522 lung; 50.3% with A549/ATCC NSCLC; 41.7% in the experiment on 786-0 renal; 19.5% in the experiment on DU-145 prostate; 9.83% (active) in the experiment on K-562 leukemia; 49.4% in the experiment with MALME-3M melanoma. The growth with MDA-MB-231 breast is 44.8%; with RXF 393 renal, 2.46% (active); in the experiment with SF-268 CNS it was 59.4%; in the experiment with SF-295 CNS, 12.2%; in the experiment on SF-539 CNS, 10.9%; in the experiment with UACC-257 melanoma it was 69.9%. In addition, the growth with M14 melanoma was 20.9%.
As to `C/C(Cc1ccc(Cl)cc1)=C(/c1ccccc1)c1ccc(OCCN)cc1`, the growth in the experiment on NCI-H23 lung is 98.2%; in the experiment with NCI-H226 lung it was 91.4%; with NCI-H322M lung, 99.8%; in the experiment on HOP-62 NSCLC, 108%; in the experiment on NCI-H460 lung, 104%; in the experiment with HOP-92 NSCLC, 91.6%. Also, the growth is 96.1% with NCI-H522 lung; 99.1% with A549/ATCC NSCLC; 106% in the experiment on 786-0 renal; 106% in the experiment on DU-145 prostate; 88.5% in the experiment with MALME-3M melanoma; 98.7% in the experiment with MDA-MB-231 breast. The growth is 102% in the experiment with RXF 393 renal; 94.2% with SF-268 CNS; 99.7% in the experiment with SF-295 CNS; 99.7% in the experiment on SF-539 CNS; 106% with UACC-257 melanoma; 95.7% with M14 melanoma.
Take `CC(C)(C)n1nnnc1C(Nc1nccs1)c1cc2cccc3ccc4cccc1c4c32` (stereo not given): the growth with NCI-H23 lung is 100%; in the experiment on NCI-H226 lung it was -13% (active); in the experiment with NCI-H322M lung it was 95.5%; in the experiment on HOP-62 NSCLC, 84.9%; in the experiment on NCI-H460 lung, 99.8%; in the experiment with HOP-92 NSCLC it was 103%. In addition, the growth in the experiment with NCI-H522 lung is 100%; in the experiment with A549/ATCC NSCLC it was 108%; in the experiment with 786-0 renal, 107%; in the experiment with DU-145 prostate, 107%; in the experiment on K-562 leukemia, 102%; with MALME-3M melanoma, 97%. The growth was 99.3% with MDA-MB-231 breast; 92.1% with RXF 393 renal; 100% with SF-268 CNS; 93.1% in the experiment with SF-295 CNS; 92.9% in the experiment with SF-539 CNS; 100% in the experiment with UACC-257 melanoma. Also, in the experiment on M14 melanoma, the growth was 106%.
